# Data from PubChem BioAssay (NCATS).
# Inconclusive results are not listed. Activity calls are given as the source filed them. Calls come from the whole dose curve; as a rule, active = well fitted inhibition curve with a large enough effect; inconclusive = small, poorly fitted or top-dose-only effect; inactive = flat fitted curve, though single readings scatter.
# Assay: qHTS profiling for inhibitors of Plasmodium falciparum proliferation (AID 504749); note: nearly all actives have a fitted effect of over 60% in size;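 for activity, negative = inhibition: 0% = DMSO vehicle and full inhibition = artemisinin control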
# Conditions: P. falciparum in erythrocytes, SYBR Green DNA, 72 h; at 12.8 µM (top of the series); parasite line A
# Excerpt: NIH National Institute of Allergy and Infectious Diseases [NIAID] NIH Chemical Genomics Center [NCGC] MLPCN Grant: None Assay Provider: Xinzhuan Su, NIAID NCGC Assay Overview: Plasmodium falciparum is a virulent malarial parasite that kills 1-2 million people worldwide each year. Transmitted by mosquitoes, the sporozoite form of the parasite enters the blood stream to infect hepatocytes, where they become merozoites that infect red blood cells (erythrocytes). Within erythrocytes, merozoites begin a […] cycle of growth and division, after which the parasite is released to infect new red blood cells. Gametocytes, which form within erythrocytes as well, circulate in the bloodstream and are ingested by the mosquito, thereby completing the life cycle. To profile malarial isolates for differential chemical responses and to identify inhibitors of malarial growth, an assay that measures P. falciparum growth and replication within erythrocytes was employed. This assay uses a DNA binding fluorescent dye (SYBR Green) to detect parasite DNA following cell lysis. Because mature erythrocytes lack DNA, only Plasmodium-derived DNA is detected.
# NCGC Assay Protocol Summary: The SYBR Green viability assay was adapted from a method described previously (Plouffe et al., 2008). For screening 3 ul culture medium was dispensed into 1536 well black clear bottom plates (Aurora Biotechnologies) using a Multidrop Combi (Thermo Fisher Scientific Inc.), 23 nL compounds in DMSO were added by a pin tool (Kalypsys), and 5 ul of erythrocytes infected with P. falciparum (0.3% parasitemia, 2.5% hematocrit final concentration) were added. The plates were incubated at 37 C in a humidified incubator in 5% CO2 for 72 h, and 2 ul lysis buffer (20 mM Tris HCl, 10 mM EDTA, 0.16% saponin, 1.6% triton X, 10X SYBR Green I supplied as 10,000X […] by Invitrogen) was added to each well. The plates were mixed for 25 sec with gentle shaking and incubated overnight at room temperature in the dark. The following morning, fluorescence intensity at 485(14) nm excitation and 535(25) nm emission wavelengths was measured on an EnVision (Perkin Elmer) plate reader. Plate reads were normalized relative to the control inhibitor (0.29 uM artemisinin) and vehicle (DMSO) wells present on each plate and then corrected by an algorithm using vehicle-only control plates at the beginning and end of the compound plate stack.
# Potency is the fitted concentration of half-maximal effect.
row,SMILES,"activity, negative = inhibition"
1,O=C(O)c1ccccc1-c1c2cc(Br)c(=O)cc-2oc2[c]([Hg])c(O)c(Br)cc12,23.4% (inactive)

# Same assay, conditions: P. falciparum in erythrocytes, SYBR Green DNA, 72 h; at 12.8 µM (top of the series); parasite line B
row,SMILES,"activity, negative = inhibition"
1,O=C(O)c1ccccc1-c1c2cc(Br)c(=O)cc-2oc2[c]([Hg])c(O)c(Br)cc12,5.61% (inactive)

# Same assay, conditions: P. falciparum in erythrocytes, SYBR Green DNA, 72 h; at 28.7 µM (top of the series); parasite line A
row,SMILES,"activity, negative = inhibition"
1,CO[C@H]1[C@@H](O)CC(OC2[C@@H](O)CC(OC3[C@@H](O)C[C@H](OC4CC[C@@]5(C)C(CCC6C5CC(O)[C@]5(C)[C@H](C7=CC(=O)OC7)CCC65O)C4)O[C@@H]3C)O[C@@H]2C)O[C@@H]1C (stereo partly specified),-4.67% (inactive)
2,CCN(CC)CCO[C@H]1CC[C@@]2(C)C(=CC[C@@H]3[C@H]2CC[C@]2(C)C(=O)CC[C@H]32)C1,-0.0219% (inactive)
3,C[N+](C)(C)CC(=O)[O-],11.4% (inactive)
4,CCN1C[C@]2(COC)[C@H](O)C[C@H](OC)[C@]34C1C([C@H](OC)[C@H]23)[C@]1(OC(C)=O)C2[C@@H](OC(=O)c3ccccc3)C(O)(C[C@H]24)[C@@H](OC)[C@@H]1O,-2.64% (inactive)

# Same assay, conditions: P. falciparum in erythrocytes, SYBR Green DNA, 72 h; at 28.7 µM (top of the series); parasite line B
row,SMILES,"activity, negative = inhibition"
1,CO[C@H]1[C@@H](O)CC(OC2[C@@H](O)CC(OC3[C@@H](O)C[C@H](OC4CC[C@@]5(C)C(CCC6C5CC(O)[C@]5(C)[C@H](C7=CC(=O)OC7)CCC65O)C4)O[C@@H]3C)O[C@@H]2C)O[C@@H]1C (stereo partly specified),10.4% (inactive)
2,CCN(CC)CCO[C@H]1CC[C@@]2(C)C(=CC[C@@H]3[C@H]2CC[C@]2(C)C(=O)CC[C@H]32)C1,10.7% (inactive)
3,C[N+](C)(C)CC(=O)[O-],8.81% (inactive)
4,CCN1C[C@]2(COC)[C@H](O)C[C@H](OC)[C@]34C1C([C@H](OC)[C@H]23)[C@]1(OC(C)=O)C2[C@@H](OC(=O)c3ccccc3)C(O)(C[C@H]24)[C@@H](OC)[C@@H]1O,-26.7% (inactive)

# Same assay, conditions: P. falciparum in erythrocytes, SYBR Green DNA, 72 h; parasite line A
row,SMILES,Potency
1,Oc1cc[c]([Hg][Cl])cc1,7.94 µM (active)
2,CC(C)[C@@]1(NC(=O)[C@H]2CC3c4cccc5[nH]cc(c45)C[C@H]3N(C)C2)O[C@@]2(O)C3CCCN3C(=O)[C@@H](Cc3ccccc3)N2C1=O (stereo partly specified),6.31 µM (active)
3,CCCCCCCCCC[N+](C)(C)CCCCCCCCCC,5.01 µM (active)

# Same assay, conditions: P. falciparum in erythrocytes, SYBR Green DNA, 72 h; parasite line B
row,SMILES,Potency
1,Oc1cc[c]([Hg][Cl])cc1,10 µM (active)
2,CC(C)[C@@]1(NC(=O)[C@H]2CC3c4cccc5[nH]cc(c45)C[C@H]3N(C)C2)O[C@@]2(O)C3CCCN3C(=O)[C@@H](Cc3ccccc3)N2C1=O (stereo partly specified),5.01 µM (active)
3,CCCCCCCCCC[N+](C)(C)CCCCCCCCCC,6.31 µM (active)
